Experimental data from PubChem BioAssay AID1259415 (National Center for Advancing Translational Sciences (NCATS), 2018).
The campaign covered roughly 410,000 compounds. About 18,000 (4.4%) were called active. Roughly 7% stayed inconclusive and do not appear here. The full list was thinned out, with actives kept by preference. A number with no mark means an inactive call. Cut-off read from the data, not from the text of the source: active = activity change below about -60%; inconclusive = no clear call, values can overlap the other calls; inactive = above about -39%.

Assay: qHTS Assay for inhibitors of the human cytomegalovirus (HCMV)
Conditions: HFF cells, HCMV-luciferase reporter, 72 h; at 57.5 µM; hits give low values
Summary of the method: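 HFF cells seeded 16 h at 37C, treated with compounds, infected with luciferase-reporter HCMV at MOI 1 PFU/cell; luciferase read at 72 h post infection, normalized to buffer-only and Salinomycin controls.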
% is set by controls: 0 for no effect and ±100 for the full control effect.

SMILES	activity change, negative = inhibition
Cc1ccc2c(=O)cc(C(=O)Nc3sc4c(c3C(=O)NCc3cccnc3)CCCC4)oc2c1	-0.307%
COc1ccc(NC(=O)c2ccc3nc(CCc4ccccc4)oc3c2)c(OC)c1	15.1%
CCC(=O)N1CCc2cc(CNS(=O)(=O)c3ccc(Br)s3)ccc21	-28.1%
CCc1ccccc1NC(=O)CSc1nnc(-c2ccccc2)c(-c2ccccc2)n1	-84.3% (active)
COc1ccnc(Oc2ccccc2)n1	5%
C=CCC1(C#N)C(=S)NC(C)=C(C(=O)OCC)C1c1ccccc1 (centres undefined)	21.2%
CSc1ncc(Cl)c(C(=O)Nc2ccc(S(=O)(=O)N3CCCC(C)C3)cc2)n1 (centres undefined)	-86% (active)
CCc1ccc(NC(=O)CCS(=O)(=O)c2cc3c(cc2Cl)NC(=O)CO3)cc1	4.24%
Cc1ccccc1CSc1nc(-c2ccccc2)nc2c1Cc1c(CO)cnc(C)c1O2	8.94%
CCOC(=O)c1c(C)oc2nc(C)nc(Nc3ccc(CC)cc3)c12	8.66%
CCn1cc(CN2CCC(C(=O)Nc3cccc(-c4cccc(Cl)c4)c3)CC2)cn1	-97.6% (active)
CCn1nnc(NC(=O)c2cc(Cl)c(OC)c(Cl)c2)n1	16.3%
CCOc1ccccc1NC(=O)C1CCCN(C(=O)Nc2ccccc2)C1 (centres undefined)	-21.6%
CCCc1nc2scc(-c3ccc(C)cc3)c2c(=O)n1N	-13.5%
CC(C)c1ccc(NC(=O)c2ccc(Cn3nc(N4CCN(c5ccccc5)CC4)ccc3=O)o2)cc1	-19.5%
Cc1cc(C)cc(NS(=O)(=O)c2cc3c(cc2C)NC(=O)CO3)c1	-26.3%
Cc1ccc(C(=O)Nc2nnc(C3=COCCO3)o2)cc1C	-0.804%
CC(C)(C)C1CCc2c(sc(NC(=O)c3ccccc3F)c2C(=O)N2CCCCC2)C1 (centres undefined)	-1.57%
Cc1ccc2cccc([N+](=O)[O-])c2n1	19.3%
CC1(Cc2cccc(C#N)c2)C(=O)Nc2ccc(-c3cccc(C(F)(F)F)c3)cc21 (centres undefined)	-96.6% (active)
Cc1ccc(S(=O)(=O)N(Cc2nc(-c3ccc(Cl)cc3)no2)C2CCCCC2)cc1	-16.3%
CC(=O)c1ccc(NC(=O)N[C@@H](Cc2ccccc2)C(=O)O)cc1	23.2%
O=C(Nc1ccccc1C(=O)N1CCOCC1)c1ccc(Cl)cc1	8.32%

SMILES	activity change, negative = inhibition
CCOc1ccc(S(=O)(=O)Nc2ccncc2)c(C)c1C	-26.1%
O=c1c2ccccc2n(Cc2cccc(Cl)c2)c(=O)n1Cc1ccccc1	-14.5%
Cc1ccc(Nc2c(-c3ccc(Cl)cc3)nc3sccn23)c(C)c1	-23.6%
O=Nc1c(O)cc(O)c2ccccc12	13.3%
COc1ccccc1CNC(=O)c1ccc(CS(=O)c2ccccc2Cl)o1 (centres undefined)	9.25%
COCCCNC(=O)c1ccc(NC(=O)c2nsc3ccccc23)cc1	114%
CCCCCC1CCC(c2nnc(SCC(C)=O)o2)CC1 (centres undefined)	-99.8% (active)
O=C(c1ccc(C(F)(F)F)cc1)N1CCC(c2nc(-c3ccc(S(=O)(=O)N4CCCC4)cc3)no2)CC1	-39.7%
C/C(=N\NC(=O)c1cccnc1)c1ccc(-n2ccnc2)cc1	-16.6%
Cc1ccc(CS(=O)(=O)CCC(=O)NC2CC2)cc1	-21.8%
COc1cc(OC)c(C2C=C(C(=O)O)Nc3ncnn32)cc1OC (centres undefined)	6.4%
CCCN1C(=O)C(O)(CC(=O)c2ccc(CC)cc2)c2cc(Br)ccc21 (centres undefined)	-70.2% (active)
Cc1cc(NC(=O)CN2C(=O)NC(CC(C)C)C2=O)no1 (centres undefined)	3.09%
Cn1c(-c2ccccc2)c[n+]2c1CCCCC2	-28.9%
COc1ccc(CCNC(=O)CCc2c(C)nc3c(c(C)nn3-c3ccc(C)c(C)c3)c2C)c(OC)c1OC	22.2%
COc1ccc(-c2nnc(SC(=O)N3c4ccccc4Sc4ccccc43)o2)cc1	10.6%
CC(C)=CCc1c(O)c(CC=C(C)C)c2occ(-c3ccc(O)cc3)c(=O)c2c1O	-100% (active)
Cc1ccc(-n2c(C)cc(C(=O)CSc3nnc4ccccn34)c2C)cc1	-86.1% (active)
O=C(N/N=C/c1ccc(Br)o1)c1cncc(Br)c1	-102% (active)
CSc1nc(-c2ccccc2)nc(C(Cl)Cl)n1	-99.4% (active)
O=C(CSc1nc2ccccc2c(=O)n1-c1ccccc1F)N1CCOCC1	-17.8%
Cc1c(CNC(C)c2ccccc2)c(C(=O)O)c(C)n1Cc1c(F)cccc1Cl (centres undefined)	-11%
Cc1ccc(-c2cnc(NCc3ccc(C(C)C)cc3)n2C)cc1	-37.1%

SMILES	activity change, negative = inhibition
N#CCC(=O)NC(=O)NCC1CC1	-12.8%
Cc1ccc2c(c1)N(S(=O)(=O)c1cc(-c3cc(C)no3)ccc1C)CCO2	-81.3% (active)
O=C(Cc1ccccc1)N1CCN(C2CCCCCC2)CC1	31.1%
N#Cc1ccc(CSc2nnc3ccccn23)cc1	-25.8%
CCOc1ccc(C(CCc2ccccc2)NC(=O)c2ccc(OC)c(OC)c2)cc1OCC (centres undefined)	37%
Cc1nc2ccccc2nc(=O)c1NNc1ccc([N+](=O)[O-])cc1	4.07%
C/C(=N\NC(=O)NC1CCCCC1)c1ccc(OC(F)F)cc1OC(F)F	-36.3%
COc1ccc(NC(=O)CC2COc3ccccc3O2)c(OC)c1 (centres undefined)	9.76%
CCN(CC)c1ccc(/C=N/NC(=O)c2cnccn2)c(O)c1	-98.7% (active)
O=C(Nc1ccccc1Br)c1cc(CN2CCCC2)on1	27.2%
CCc1ccccc1NC(=O)Cn1c(=O)n(-c2cccc(C)c2)c(=O)c2c1c1cc(OC)ccc1n2C	-23.1%
O=C(COC(=O)c1ccccc1C(=O)N1CCN(c2ccccc2)CC1)NCc1ccccc1	-62.6% (active)
CCOC(=O)Nc1ccc2c(c1)N(C(=O)CN1CCN3CCCC3C1)c1ccccc1CC2 (centres undefined)	74.9%
CC(=O)N1c2ccc(S(=O)(=O)NCCC(=O)N(C)C3CCCCC3)cc2CC1C (centres undefined)	-39.5%
O=C(O)c1ccc2c3c(cccc13)C(=O)N(OS(=O)(=O)c1ccccc1)C2=O	-101% (active)
NC(=O)c1ccc(N2CCCC2)nc1	9.29%
CCC(CC)c1nnc(NC(=O)C2=COCCO2)s1	-1.99%
O=C(CSc1ccc(-c2ccco2)nn1)NCc1ccc2c(c1)OCO2	-3.61%
Cc1nn(Cc2ccccc2)c(C)c1NS(=O)(=O)c1ccccc1	18.1%
CC(=O)c1sc(N2C(=O)c3oc4ccccc4c(=O)c3C2c2ccc(C)cc2)nc1C (centres undefined)	24.4%
CCCNC(=O)CCC(=O)N1Cc2ccccc2Oc2ncccc21	2.27%
CC[C@H](C)C(=O)N[C@H]1CCCN1C(=O)/C=C/c1ccccc1	-28.4%
COc1ccc(C)cc1S(=O)(=O)N(CC(=O)Nc1cccc([N+](=O)[O-])c1)c1ccc(C)cc1	-7.9%

SMILES	activity change, negative = inhibition
C=CCN(c1ccc(C(=O)Nc2cc(C)cc(C)c2)cc1)S(C)(=O)=O	-28.7%
Cc1nc(-c2ccc([N+](=O)[O-])cc2)c(-c2ccccc2)o1	-90.1% (active)
Cc1n[nH]c(=O)c2c(NC(=O)CSc3ccccc3F)oc(C)c12	-30.8%
O=C(CSC1c2ccccc2-c2ccccc21)N/N=C/c1ccccc1	35.4%
COc1ccccc1CNS(=O)(=O)CC12CCC(CC1=O)C2(C)C (centres undefined)	6.14%
CC(C)CCn1c(=O)c2c(nc3n2CCCN3Cc2ccccc2)n(C)c1=O	-22.4%
CCCOC(=O)c1[nH]c2c(c1C)C(=O)CC(c1cccs1)C2 (centres undefined)	-91.4% (active)
C=CCN(CC=C)S(=O)(=O)c1ccc(C(=O)Nc2sc3c(c2C(N)=O)CCCCC3)cc1	-93.4% (active)
Cc1nc2nc(SCC(=O)NC3CCC(C)CC3)nn2c(C)c1Cc1ccccc1Cl (centres undefined)	-21.3%
O=C(CC1Oc2ccccc2NC1=O)NCc1ccc(F)cc1 (centres undefined)	-9.67%
COCCCNC(=O)c1cccc2c(-c3ccc(O)c(OC)c3)coc12	71.3%
CCOC(=O)C1(Cc2cccc(OC)c2)CCN(C(C)COC)CC1 (centres undefined)	-7.28%
CC(C)Nc1ncnc2c1ncn2[C@H]1CN(Cc2ccncc2)C[C@@H](CO)O1	23.6%
CCOc1ccc(CNC(=O)c2cccc(Nc3nc4ccccc4n4nnnc34)c2)cc1OC	-17.1%
O=C(c1ccc(N2CCOCC2)c([N+](=O)[O-])c1)N1CCN(S(=O)(=O)c2cccs2)CC1	5.8%
O=C(CC(c1cccs1)N1Cc2ccccc2C1=O)Nc1ccc(F)c(F)c1 (centres undefined)	-28.8%
COc1ccccc1-c1n[nH]nc1C1=CC(=O)CC(C)(C)C1	-4.89%
O=C(c1ccccc1)N1CC(=O)N2[C@@H](CO)[C@@H](c3ccc(Br)cc3)[C@@H]2C1	14.7%
CCOC(=O)C1CCCN(C(=O)c2ccc(C)c(F)c2)CC1 (centres undefined)	-2.4%
CCOc1ccc(/C(O)=C2/C(=O)C(=O)N(Cc3cccnc3)C2c2ccc(N(C)C)cc2)c(C)c1 (centres undefined)	19.8%
